Assay results from PubChem BioAssay AID1211 (NMMLSC, 2008).
Activity calls are given as the source filed them. No rule for the calls is given here.

Biological target: Estrogen receptor (Homo sapiens) (UniProt P03372)
Assay: ERalpha ligand binders by competition, primary screen, cell-based, Cos7 ERalpha-GFP, flow cytometry (AID 1211);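 also: 0% = DMSO vehicle wells and 100% = no E2-Alexa633 signal left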
Conditions: fluorescent ligand competition, stronger effect = higher value

Sequence of Estrogen receptor (Homo sapiens) (P03372 whole entry, looked up): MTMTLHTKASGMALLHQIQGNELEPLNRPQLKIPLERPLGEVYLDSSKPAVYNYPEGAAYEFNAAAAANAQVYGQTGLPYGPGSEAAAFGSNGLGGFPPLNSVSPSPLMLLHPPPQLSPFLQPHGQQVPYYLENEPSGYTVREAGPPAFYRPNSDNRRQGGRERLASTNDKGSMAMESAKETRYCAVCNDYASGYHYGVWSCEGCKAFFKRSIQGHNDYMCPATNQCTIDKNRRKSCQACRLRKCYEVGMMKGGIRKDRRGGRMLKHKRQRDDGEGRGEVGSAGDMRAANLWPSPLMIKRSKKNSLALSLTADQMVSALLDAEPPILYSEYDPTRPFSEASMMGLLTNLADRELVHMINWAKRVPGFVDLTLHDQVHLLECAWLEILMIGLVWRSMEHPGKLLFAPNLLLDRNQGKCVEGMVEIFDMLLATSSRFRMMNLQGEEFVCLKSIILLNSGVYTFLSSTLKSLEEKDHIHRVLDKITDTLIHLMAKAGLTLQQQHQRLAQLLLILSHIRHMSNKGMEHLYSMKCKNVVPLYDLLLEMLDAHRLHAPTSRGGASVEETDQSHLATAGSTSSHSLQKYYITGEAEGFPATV

| SMILES | inhibition of ligand binding (at 10 µM) | inhibition of ligand binding (binding inhibition, at 0.1 µM) [%] |
| --- | --- | --- |
| O=C(Cc1cccs1)Nc1nncs1 | 33% (inactive) | 13 |
| O=C(Cc1ccccc1)Nc1ccc2oc(-c3cccnc3)nc2c1 | 32% (inactive) | 44 |
| NC(=O)c1c(NC(=O)c2cccs2)sc2c1CCCCCC2 | 0% (inactive) | 22 |
| Cc1c2cc(O)c(=O)cc-2oc2cc(O)c(O)cc12 | 31% (inactive) | 51 |
| COc1ccc(C2C=C(c3ccc(Cl)cc3)Nc3nc(NC(C)=O)nn32)cc1 (stereo not drawn) | 42% (inactive) | 22 |
| CCOc1ccc(CC2S/C(=N/c3ccccn3)NC2=O)cc1 (stereo not drawn) | 8% (inactive) | 2 |
| C/C=C(/C(=C/C)c1ccc(O)cc1)c1ccc(O)cc1 | 76% (active) | 87 |
| Cc1ccc(-n2nnnc2SCC(=O)Nc2cccc(NC(=O)c3ccco3)c2)cc1C | 46% (inactive) | 7 |
| CCCCOC(=O)c1c(C)oc2ccc(NS(=O)(=O)c3ccc4c5c(cccc35)C(=O)N4)cc12 | 66% (active) | 51 |
| C=C(C)CNC(=S)NNC(=O)CCn1c2cc(Cl)ccc2c2ccc(Cl)cc21 | 60% (inactive) | 15 |
| COc1ccc(-c2ccc(=O)[nH]n2)cc1 | 22% (inactive) | 52 |
| O=c1c2c([nH]c3ccccc13)C(=C1CCCC1)CC2 | 0% (inactive) | 36 |
| COc1cccc(NC(=O)CSc2nc3ccccc3c3nc4ccccc4n23)c1 | 51% (inactive) | 56 |
| CCOc1ccc(N=C2NC(=O)S/C2=C\c2ccc(OC)cc2)cc1 | 39% (inactive) | 26 |
| Cc1ccc(C(=O)CSC2=C(C#N)C(c3ccco3)CC(=O)N2)c(C)c1 (stereo not drawn) | 49% (inactive) | 53 |
| COc1ccccc1N1CCN(C(=O)c2ccc3nc(-c4ccco4)c(-c4ccco4)nc3c2)CC1 | 36% (active) | 82 |
| CCOC(=O)CN1C(c2ccc(O)cc2)Nc2ccc(Br)cc2C1c1ccccc1 (stereo not drawn) | 24% (inactive) | 11 |
| O=C(Nc1ccc(-c2nc3ccc(NC(=O)c4cccs4)cc3[nH]2)cc1)c1cccs1 | 39% (inactive) | 20 |
| N#Cc1c(NCCN)nc(NCc2ccccc2)c2c1CCN(Cc1ccccc1)C2 | 65% (inactive) | 15 |
